Results from PubChem BioAssay (NCATS).
Several values for one entry are separate records, joined by “and”; a condition that tells them apart may be missing. Equal values may be shown once. Results filed as inconclusive are left out. Activity calls are given as the source filed them. Unless noted, calls come from the whole dose curve; as a rule, active = well fitted curve in the direction sought with a large enough effect; inconclusive = small, poorly fitted or top-dose-only effect, or another doubt; inactive = no such curve, though single readings can be large; an effect the other way counts as inactive or inconclusive.

Tests used:
[1] = tested on: SKOV3; test: Primary qHTS to identify gynecologic anti-cancer compounds using libraries of approved drugs and bioactive compounds (AID 1345084); settings: Gynecologic cancer cell panel viability, ATPlite luminescence, 48 h; series mostly up to 57.5 µM; note: nearly all actives have a fitted effect of over 55% in size; note: potency is the fitted concentration of half-maximal effect
How it was run: (§1)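 Cells, 1,000 per well, were allowed to settle for 16 h at 37 C before compound addition. Five concentrations were tested for 48 h, and viability was read by ATPlite luminescence after 15 min at room temperature.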

[2] = tested on: Tov-21-G; test: as above; settings: Gynecologic cancer cell panel viability, ATPlite luminescence, 48 h; series mostly up to 57.5 µM
How it was run: as §1

[3] = tested on: Tov112D; test: as above; settings: Gynecologic cancer cell panel viability, ATPlite luminescence, 48 h; series mostly up to 57.5 µM
How it was run: as §1

[4] = Drug repurposing screens with cells derived from glioblastoma tumor samples (AID 1345199); settings: GBM patient neurospheres viability, ATP luminescence, 48 h; note: nearly all actives have a fitted effect of over 40% in size; note: potency is the fitted concentration of half-maximal effect; for activity, negative = cell killing: % is set by controls: 0 for no effect and ±100 for the full control effect
How it was run: (§2)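 Four patient lines of CD133+ GBM neurospheres were screened at several concentrations; hits were retested in those lines plus three slower-growing GBM lines, using 48-hour treatment and ATP-based viability.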

[5] = tested on: astro; test: as above; settings: viability, ATP luminescence, 48 h; series mostly up to 45.9 µM
How it was run: as §2

[6] = tested on: PA-1; test: Primary qHTS to identify gynecologic anti-cancer compounds using libraries of approved drugs and bioactive compounds (AID 1345084); settings: Gynecologic cancer cell panel viability, ATPlite luminescence, 48 h; series mostly up to 57.5 µM; note: nearly all actives have a fitted effect of over 55% in size; note: potency is the fitted concentration of half-maximal effect
How it was run: as §1

[7] = target: Nuclear receptor subfamily 1 group I member 2 (Rattus norvegicus) (UniProt Q9R1A7); test: qHTS assay for small molecule activators of the rat pregnane X receptor (rPXR) signaling pathway (AID 651751; call rule not given here; note: 0% is about no effect); settings: rPXR reporter cells, luciferase (One-Glo), 24 h
[8] = qHTS assay for small molecule activators of the human pregnane X receptor (PXR) signaling pathway (AID 720659; call rule not given here; note: 0% is about no effect)
[9] = at 45.9 µM (top of the series), tumour line B
[10] = at 45.9 µM (top of the series), tumour line D
[11] = at 46.1 µM (top of the series), tumour line C
[12] = at 46 µM (top of the series), tumour line A
[13] = at 20 µM (top of the series), tumour line C
[14] = at 21.2 µM (top of the series), tumour line B
[15] = at 21.2 µM (top of the series), tumour line D
[16] = at 21.3 µM (top of the series), tumour line A

Sequence of Nuclear receptor subfamily 1 group I member 2 (Rattus norvegicus) (Q9R1A7 whole entry, looked up): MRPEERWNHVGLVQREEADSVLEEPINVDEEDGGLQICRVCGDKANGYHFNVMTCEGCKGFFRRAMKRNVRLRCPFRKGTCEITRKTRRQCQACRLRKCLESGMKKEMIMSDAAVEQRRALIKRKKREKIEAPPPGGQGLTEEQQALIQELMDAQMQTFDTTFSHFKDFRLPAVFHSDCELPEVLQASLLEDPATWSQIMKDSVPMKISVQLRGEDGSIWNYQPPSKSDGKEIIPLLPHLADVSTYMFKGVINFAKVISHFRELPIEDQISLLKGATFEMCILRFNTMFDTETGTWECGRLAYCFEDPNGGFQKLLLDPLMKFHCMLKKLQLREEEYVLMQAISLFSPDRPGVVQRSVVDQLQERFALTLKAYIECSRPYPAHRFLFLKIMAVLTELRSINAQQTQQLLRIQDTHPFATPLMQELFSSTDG

COc1cc(-c2ccc(=O)[nH]n2)ccc1OC(F)F
inactive: Potency [1] | Potency [2] | Potency [3] | activity, negative = cell killing [4, 9] -9.45% | activity, negative = cell killing [4, 10] -28.9% | activity, negative = cell killing [4, 11] -14.1%

COc1ccc(/C=C/C(=O)c2ccc(OC)cc2OC)cc1
active: Potency [1] 2.24 µM | Potency ([4]; tumour line A) 35.5 µM | Potency ([4]; tumour line D) 12.6 µM
inactive: Potency [2] | Potency [3] | activity, negative = cell killing [4, 11] -59.7%

C[C@]12C=CC(=O)C=C1CC[C@@H]1[C@@H]2[C@@H](O)C[C@@]2(C)[C@H]1CC[C@]2(O)C(=O)CO
inactive: Potency [1] | Potency [2] | Potency [3] | activity, negative = cell killing [4, 9] -12.2% | activity, negative = cell killing [4, 10] -11.3% | activity, negative = cell killing [4, 12] -29.3% | activity, negative = cell killing [4, 11] -10.5% | Potency [5]

CCCCCCCCCCCCCCCCCC(=O)OCC(O)CO (configuration not stated)
inactive: Potency [1] | Potency [2] | Potency [3] | activity, negative = cell killing [4, 9] -5.26% | activity, negative = cell killing [4, 10] -15.3% | activity, negative = cell killing [4, 11] 1% | Potency [5]

O=C1OCCN1/N=C/c1ccc([N+](=O)[O-])o1
inactive: Potency [1] | Potency [2] | Potency [3] | activity, negative = cell killing [4, 9] 4.9% | activity, negative = cell killing [4, 10] -7.13% | activity, negative = cell killing [4, 12] -29.3% | activity, negative = cell killing [4, 11] 4.37% | Potency [5]

CC(=O)Oc1ccc2c(c1)CC[C@@H]1[C@@H]2CC[C@]2(C)[C@@H](O)CC[C@@H]12
inactive: Potency [1] | Potency [2] | activity, negative = cell killing [4, 11] -5.95%
active: Potency ([4]; tumour line A) 12.6 µM

CN1CCC(=C2c3ccccc3Sc3ccccc32)CC1
inactive: Potency [6] | Potency [2] | Potency [3]
active: Potency [5] 11.2 µM

CNCC[C@@H](Oc1ccccc1C)c1ccccc1
inactive: Potency [6] | Potency [3] | Potency [5]

CN1CCN(CCCN2c3ccccc3Sc3ccc(S(=O)(=O)N(C)C)cc32)CC1
active: Potency ([4]; tumour line A) 7.94 µM
inactive: Potency [1] | Potency [2] | Potency [3] | activity, negative = cell killing [4, 13] 3.3% | activity, negative = cell killing [4, 14] -12.4% | Potency [5]

CO/N=C1\CN(c2nc3c(cc2F)c(=O)c(C(=O)O)cn3C2CC2)CC1CN (configuration not stated)
inactive: Potency [1] | Potency [2] | Potency [3] | activity, negative = cell killing [4, 9] -0.703% | activity, negative = cell killing [4, 10] -7.84% | activity, negative = cell killing [4, 11] 13.8% | Potency [5]

Cc1c(N(C)CS(=O)(=O)O)c(=O)n(-c2ccccc2)n1C
inactive: Potency [1] | activity, negative = cell killing [4, 13] -2.96% | activity, negative = cell killing [4, 14] -9.28% | activity, negative = cell killing [4, 15] -9.47% | activity, negative = cell killing [4, 16] -23.9% | Potency [5]

CCCCCCC[N+](CC)(CC)CCCCc1ccc(Cl)cc1
active: Potency [6] 4.47 µM | Potency [2] 20 µM | Potency [5] 8.91 µM

CC(C)(C)CC(C)(C)c1ccc(O)c(Cc2ccc(Cl)cc2Cl)c1
inactive: Potency [6] | Potency [2] | Potency [3]
active: Potency [5] 22.4 µM

CN(C)CC/C=C1\c2ccccc2Sc2ccc(Cl)cc21
inactive: Potency [6] | Potency [2] | activity, negative = cell killing [4, 11] -26.8%
active: Potency ([4]; tumour line A) 6.31 µM | Potency ([4]; tumour line D) 11.2 µM | Potency [5] 22.4 µM

COc1cccc2c1C(=O)c1c(O)c3c(c(O)c1C2=O)C[C@@](O)(C(=O)CO)C[C@@H]3O[C@H]1C[C@H](N)[C@H](O)[C@H](C)O1
inactive: activity, negative = cell killing [4, 9] -6.08% | activity, negative = cell killing [4, 10] -1.75% | activity, negative = cell killing [4, 12] -30.7% | activity, negative = cell killing [4, 11] -4.46% | max response [7] 0.888% and 0.44% | outcome [8]
active: Potency [1] 2.82 µM | Potency [3] 0.891 µM

COCc1c(C(C)C)nc(C(C)C)c(/C=C/[C@@H](O)C[C@@H](O)CC(=O)O)c1-c1ccc(F)cc1
active: Potency [6] 2.82 µM | Potency [2] 7.08 µM | Potency [3] 3.16 µM | Potency [5] 0.1 µM

Oc1ccc(Cl)cc1Sc1cc(Cl)ccc1O
inactive: Potency [1]
active: Potency [5] 7.94 µM

C[C@]12CCC(=O)C=C1[C@@H]1C[C@@H]1[C@H]1[C@@H]3[C@@H]4C[C@@H]4[C@@]4(CCC(=O)O4)[C@@]3(C)CC[C@@H]12
inactive: Potency [1] | Potency [2] | Potency [3] | activity, negative = cell killing [4, 9] -20.2% | activity, negative = cell killing [4, 10] -9.23% | activity, negative = cell killing [4, 11] -0.55% | Potency [5]

CCCCC(CC)CN=C(N)NC(N)=NCCCCCCN=C(N)NC(N)=NCC(CC)CCCC (configuration not stated)
active: Potency [6] 10 µM | Potency [2] 17.8 µM | Potency [5] 11.2 µM

C[C@]12CC[C@H]3[C@@H](CCC4=CC(=O)CC[C@@]43C)[C@@H]1CC[C@@H]2C(=O)CO
active: Potency [6] 22.4 µM
inactive: Potency [2] | Potency [3] | activity, negative = cell killing [4, 14] -21.2% | activity, negative = cell killing [4, 15] -27.5% | Potency [5]

CCOc1ccc(Cc2nccc3cc(OCC)c(OCC)cc23)cc1OCC
active: Potency [1] 2.24 µM
inactive: Potency [2] | activity, negative = cell killing [4, 13] 6.5%

COc1c(C)c2c(c(O)c1C/C=C(\C)CCC(=O)O)C(=O)OC2
active: Potency [6] 0.282 µM | Potency [2] 1 µM
inactive: activity, negative = cell killing [4, 13] -18.6%

NC(=NCCCCCCN=C(N)/N=C(\N)Nc1ccc(Cl)cc1)/N=C(\N)Nc1ccc(Cl)cc1
inactive: Potency [2] | Potency [3] | outcome [8]
active: Potency [6] 15.8 µM | Potency [5] 11.2 µM

CN(C)C(=S)SC(=S)N(C)C
inactive: activity, negative = cell killing [4, 9] -2.75% | activity, negative = cell killing [4, 10] -2.32% | activity, negative = cell killing [4, 12] -14.5% | activity, negative = cell killing [4, 11] -7.02% | Potency [5] | max response [7] -1.67%
active: Potency [1] 11.2 µM | Potency [2] 8.91 µM | Potency [3] 28.2 µM

CC(=O)c1ccc2c(c1)N(CCCN1CCC(CCO)CC1)c1ccccc1S2
active: Potency ([4]; tumour line A) 11.2 µM
inactive: Potency [1] | Potency [2] | Potency [3] | activity, negative = cell killing [4, 13] 17.8% | activity, negative = cell killing [4, 14] -21.7%

CC(=O)N(O)CCCCCNC(=O)CCC(=O)N(O)CCCCCNC(=O)CCC(=O)N(O)CCCCCN
inactive: Potency [1] | Potency [2] | activity, negative = cell killing [4, 13] 5.11% | activity, negative = cell killing [4, 14] -16.9% | activity, negative = cell killing [4, 15] -9.85% | activity, negative = cell killing [4, 16] -22.8% | Potency [5]
